Cycloheximide cs = counter-screen for Shiga toxin inhibitors: cycloheximide protein synthesis inhibition; cell reporter, cycloheximide protein synthesis inhibition counterscreen; 300,000 tested, 12% active; max response, %; in the data active = max response mostly above about 13%, no sharp cut-off; inactive = mostly below about 14%; also: read at 38.3 µM for the half of the compounds with a filed dose; 0% is about no effect
Pf growth 48h = P. falciparum growth inhibition at 48 hours (one generation). P. falciparum luciferase growth in erythrocytes, 48 h. Potency, µM (titrated, usually from 28.7 µM), without a hit: at the top dose activity change, negative = inhibition, hits mostly inhibitors. 310,000 tested, 5.9% active; also: potency is read from the fitted curve at half-maximal effect; % is scaled to controls: 0 for no effect and ±100 for the full control effect
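First compound was added to culture medium, then infected red cells at 0.1% parasitemia and 2% hematocrit (final). After incubation at 37 C under 5% CO2, luciferase detection reagent was dispensed and light output recorded.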
Shiga toxin inh = Shiga toxin inhibition; AID 2315; Vero cells, Shiga toxin protein synthesis inhibition reporter; inhibition, % at 38.7 µM; 290,000 tested, 9.2% active; in the data active = inhibition mostly above about 28%, no sharp cut-off; inactive = mostly below about 43%; also: 0% is about no effect
LmPK inh = blocks Leishmania mexicana pyruvate kinase activity. purified LmPK, Kinase-Glo ATP luminescence, 1 h. Potency, µM (doses to about 57.5 µM), for inactives: at the top dose activity change, negative = inhibition, actives largely listed as inhibitors. 290,000 tested, 0.37% active. AID 1721. Q27686; also: potency is read from the fitted curve at half-maximal effect; % is scaled to controls: 0 for no effect and ±100 for the full control effect
Target sequence (Q27686 whole entry, looked up): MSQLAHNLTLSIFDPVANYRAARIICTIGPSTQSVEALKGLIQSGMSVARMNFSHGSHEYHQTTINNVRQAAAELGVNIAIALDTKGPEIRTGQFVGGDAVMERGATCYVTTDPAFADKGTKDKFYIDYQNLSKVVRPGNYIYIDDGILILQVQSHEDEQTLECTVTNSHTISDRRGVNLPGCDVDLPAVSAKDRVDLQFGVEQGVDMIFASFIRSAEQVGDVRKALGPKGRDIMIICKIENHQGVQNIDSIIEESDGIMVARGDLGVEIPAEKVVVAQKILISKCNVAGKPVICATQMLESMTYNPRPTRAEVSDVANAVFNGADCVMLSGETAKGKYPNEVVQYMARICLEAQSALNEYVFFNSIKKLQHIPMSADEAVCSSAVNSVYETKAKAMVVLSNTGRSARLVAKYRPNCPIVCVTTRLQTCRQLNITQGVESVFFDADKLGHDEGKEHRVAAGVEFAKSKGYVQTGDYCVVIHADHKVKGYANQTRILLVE
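ATP generated from ADP (0.1 mM) and PEP (0.5 mM) by 0.1 nM LmPK over 1 h at room temperature (pH 7.2 imidazole buffer) was detected by coupled luciferase luminescence. Values were normalized to uninhibited and no-enzyme wells.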
Pf growth 96h = P. falciparum growth inhibition at 96 hour, primary screen for plastid delayed-death inhibitors; Potency, µM (doses to about 28.7 µM), inactives show at the highest dose activity change, negative = inhibition, actives largely listed as inhibitors; AID 504834; 320,000 tested, 6.9% active; P. falciparum luciferase reporter growth, 96 h; also: potency is read from the fitted curve at half-maximal effect; % is scaled to controls: 0 for no effect and ±100 for the full control effect
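Compounds incubated with erythrocytes infected by luciferase-expressing P. falciparum (2% hematocrit, 0.05% parasitemia final) for 96 hours, 37 C in 5% CO2. Growth inhibition scored as decreased luciferase luminescence.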
* = called active by the depositor; i = inactive; ? = inconclusive; . = no result shown; [ ] = another dose, or the depositor's remark. In the library only some 22% were active in any assay of this set; here they are far more common. Unless noted, calls follow the shape of the dose curve; as a rule, active = well fitted inhibition curve with a large enough effect; inconclusive = small, poorly fitted or top-dose-only effect, or another doubt; inactive = no such curve, though single readings can be large or run the other way.

SMILES	Cycloheximide cs	Pf growth 48h	Shiga toxin inh	LmPK inh	Pf growth 96h
COc1ccccc1NC(=O)CCc1nnc2ccc(N3CCN(C)CC3)nn12	-3.7	12.2%	9.7	6.2%	?
O=C(O)COc1ccccc1/C=N/NC(=O)CSc1nc2ccccc2s1	8.7	42.6%	46.6	5.7%	6.5%
COc1ccc2sc(N(CCN(C)C)C(=O)c3ccc4ccccc4c3)nc2c1	21.1*	8.1%	20.8	1.7%	97.4%
CCCCC1CCC(C(=O)N(CCCC)c2c(N)n(CCCC)c(=O)[nH]c2=O)CC1 (configuration not stated)	1.7	-8.2%	12.3	-3.5%	?
CCC(C)NCCCCOc1ccc(C)cc1[N+](=O)[O-] (configuration not stated)	-3.9	2.8%	-11.4	-0.2%	47.2%
CC1(C)C(=O)OC(c2cccs2)C(C)(C)C1=O (configuration not stated)	-5.0	3.1%	-15.7	6.6%	1.85µM*
CCOC(=O)Oc1c(OC)cc(C(=O)O[C@H]2C[C@H]3CN4CCc5c([nH]c6cc(OC)ccc56)[C@@H]4C[C@H]3[C@@H](C(=O)OC)[C@@H]2OC)cc1OC	.	1.61µM*	.	.	1.28µM*
O=C(OCCN1CCCCC1)c1cccc(F)c1	10.7	43.7%	-8.5	0.3%	5.86µM*
O=C(CCl)NC(Cc1ccccc1)c1ccccc1 (configuration not stated)	26.6	?	13.4	-2.1%	10.4µM*
COc1cccc(NC(=O)c2ccc(CN3CCOCC3)cc2)c1	22.3*	101.6%	32.7	?	13.1%
O=C(Nc1ccccc1C(=O)N1CCOCC1)c1ccc(Br)cc1	-1.9	-1.4%	2.5	-5.4%	47.3%
CN1CCc2c(sc(NC(=O)c3cc(Cl)sc3Cl)c2C(N)=O)C1	25.4*	?	30.2*	-2.5%	?
Cc1cccc(-c2cc(C(=O)NCCCn3ccnc3)c3ccccc3n2)c1	-3.5	?	27.0	0.0%	?
COc1ccccc1C(=O)N/N=C(\C)c1ccc(NC(=O)Cc2ccccc2)cc1	2.0	?	16.7	1.0%	35.6%
Cc1ccc(-c2nc3[nH]c(=O)cc(NC(=O)C(C)C)n3n2)cc1	-0.5	0.294µM*	-3.6	-20.4%	0.0828µM*
CCn1c(=O)c2cc(C(=O)NCCC(C)C)sc2c2ccccc21	-1.9	?	-3.2	1.4%	43.0%
CC(C)(C)NC(=O)CN(C(=O)CCC(=O)Nc1nccs1)c1cccc(C(F)(F)F)c1	-4.7	?	.	-6.6%	?
COc1ccc(N(C)C(=O)C2CCCN2S(=O)(=O)c2cccc3nsnc23)cc1 (configuration not stated)	-2.1	-3.3%	-3.9	2.9%	11.4%
COc1ccc(CCNC(=O)COc2ccc(N(C)S(=O)(=O)c3ccc(Cl)cc3)cc2)cc1	8.2	?	-1.4	13.0%	?
Clc1ccc(/C=N/Nc2ccccn2)cc1	52.5*	289.7%	107.7*	7.3%	-16.8%
COc1cc(C(=O)NCCc2cn3ccccc3n2)cc(OC)c1OC	-2.2	11.5%	-9.8	-9.0%	-6.1%
CC(C)C(=O)NCCSc1c[nH]c2ccccc12	-5.4	2.1%	-4.2	0.4%	11.7µM*
CCN(CC(=O)NCc1ccc(Cl)cc1)C(=O)CCOc1ccc(C)cc1	.	-22.6%	.	.	-3.8%
OC[C@@H](O)C1OC2NC(=S)OC2C1O (some centres not stated)	-2.0	16.2%	2.7	1.2%	39.6%
COC(=O)C1=C(c2ccc(F)cc2OCc2ccccc2)C[C@@H]2CC[C@H]1N2C(=O)NCc1ccc(C)cc1	.	9.28µM*	.	.	?
SMILES	Cycloheximide cs	Pf growth 48h	Shiga toxin inh	LmPK inh	Pf growth 96h
CCOc1ccc(NC(=O)CCN2C(=O)c3cccc([N+](=O)[O-])c3C2=O)cc1	-2.1	6.6%	-6.9	-17.7%	?
COC(=O)C1=C(c2ccc(F)cc2F)C[C@@H]2CC[C@H]1N2C(=O)NCCO	.	22.5%	.	.	36.7%
CC(Sc1nc2ccccc2s1)C(=O)N1CCOCC1 (configuration not stated)	11.6	19.0%	14.9	5.2%	17.6%
CO/N=C(/C)CCS(=O)(=O)c1ccccc1	6.2	?	-10.4	-6.6%	4.5%
COc1cccc(C=Nc2ccccc2C(=O)Nc2ccccc2)c1O	54.6*	87.7%	77.5*	-2.1%	125.9%
COc1cccc(CNC(=O)[C@@H](C)N2C(=O)N3CCc4c([nH]c5ccc(OC)cc45)C3(C)C2=O)c1 (some centres not stated)	-2.2	-50.0%	-3.6	0.4%	?
COc1ccc(/C=N/Nc2ccccn2)cc1O	45.8*	261.1%	69.7*	?	188.9%
Cc1ccc(S(=O)(=O)c2ccc(Oc3cccc(C)c3)cc2)cc1	-0.5	48.0%	-2.5	3.9%	0.0%
O=c1cc(CSc2nc(NCc3ccccc3)c3ccccc3n2)nc2ccc(Cl)cn12	-7.5	0.0%	-2.5	4.0%	?
CC(=O)Nc1ccc(NC(=O)CN(c2cccc(C(C)=O)c2)S(C)(=O)=O)cc1	-3.5	23.5%	-10.1	4.2%	16.2%
O=C(c1ccc(N2CCOCC2)cc1)c1cccs1	30.5*	204.1%	53.2*	-29.6%	-9.6%
CC(C)(C)c1ccc(-c2nc3[nH]c(=O)cc(NC(=O)c4ccco4)n3n2)cc1	17.5	10.4µM*	15.3	9.0%	4.15µM*
N#Cc1ccc(C23CC4(C2)[C@H](CN(CC2CCCCC2)[C@@H]4c2ccccc2)C3c2ccc(C(F)(F)F)cc2)cc1 (some centres not stated)	-0.7	10.4µM*	-2.5	2.7%	?
O=C(COC(=O)c1ccc(S(=O)(=O)C(F)F)cc1)Nc1ccccc1C(=O)NC1CC1	.	12.4%	.	.	-11.2%
CCCCc1nnc(SCCSc2nnc(CCCC)n2N)n1N	5.9	-11.6%	21.7	0.0%	13.1µM*
CN1CCc2c(sc(NC(=O)c3ccco3)c2C(N)=O)C1	17.2*	?	-3.3	3.1%	?
CCOC(=O)C(C)Sc1nc(-c2ccccn2)ncc1OC (configuration not stated)	11.7	13.1µM*	1.5	-2.4%	3.29µM*
O=C(NCCN1CCOCC1)c1ccccc1-c1ccccc1	-2.1	2.4%	-1.9	-0.1%	-28.4%
COc1ccccc1Nc1nc(-c2sc(NC(=O)C(C)(C)C)nc2C)cs1	1.6	?	13.9	-2.7%	11.7µM*
COc1cccc(C(=O)c2c(C)c(CCC#N)n3ccccc23)c1	5.9	2.7%	15.2	0.5%	24.6%
COC(=O)C1CCN(Cc2cn(Cc3ccccc3)nc2-c2cc3ccccc3o2)CC1	-0.4	8.28µM*	-5.0	4.8%	-3.9%
CCCC(=O)NC(c1ccc(N(C)C)cc1)c1c(O)ccc2ccccc12 (configuration not stated)	-3.2	?	-3.5	4.0%	11.7µM*
C/C(=N/NS(=O)(=O)c1ccc(Cl)cc1)c1cccc(NC(=O)c2ccc(Cl)cc2Cl)c1	33.0*	?	84.1*	1.2%	-3.0%

From PubChem BioAssay
